D2 ag-1 = Beta-Arrestin HTS for Positive Allosteric Modulators of the Human D2 Dopamine Receptor: Agonists; D(2) dopamine receptor (Homo sapiens), P14416; DiscoveRx PathHunter D2 beta-arrestin, luminescence, 90 min; 100% = 57 uM dopamine signal; activation, % (test concentration not listed); 360,000 compounds, 0.084% hits; AID 624465, 2012; in the data active means activation above about 40%; inconclusive means between about 15% and that limit
Target sequence (P14416 whole entry, looked up): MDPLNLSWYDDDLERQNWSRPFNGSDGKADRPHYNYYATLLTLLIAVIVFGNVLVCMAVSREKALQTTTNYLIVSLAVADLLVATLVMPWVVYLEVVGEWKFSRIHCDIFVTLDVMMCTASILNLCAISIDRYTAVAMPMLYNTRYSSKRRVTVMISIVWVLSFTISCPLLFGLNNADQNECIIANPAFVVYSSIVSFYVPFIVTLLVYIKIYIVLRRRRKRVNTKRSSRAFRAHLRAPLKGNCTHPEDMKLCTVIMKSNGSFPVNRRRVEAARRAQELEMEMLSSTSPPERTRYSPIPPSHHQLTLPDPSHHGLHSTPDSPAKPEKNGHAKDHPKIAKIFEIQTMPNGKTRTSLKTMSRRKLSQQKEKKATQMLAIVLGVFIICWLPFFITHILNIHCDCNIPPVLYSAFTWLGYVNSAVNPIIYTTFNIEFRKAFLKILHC
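DiscoveRx PathHunter D2 beta-arrestin cells (2,100/well) attached overnight, then compound-stimulated 90 min at 37 C in HBSS/10 mM HEPES/0.1% Tween-20 buffer; beta-galactosidase complementation read by luminescence after 1 h at ambient temperature. Dopamine 57 uM final (EC100) as control.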
D2 antag = HTS Assay for Allosteric Antagonists of the Human D2 Dopamine Receptor: Primary Screen for Antagonists; D(2) dopamine receptor (Homo sapiens), P14416; HEK293 TREx D2 cells, calcium flux, dopamine EC80; inhibition, % at 10 µM; 340,000 compounds, 2% hits; in the data active means inhibition above about 30%; inactive means below that, where a call was filed
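Overnight-induced (tetracycline, 30 C) HEK293 T-REx cells carrying force-coupled D2 receive a no-wash calcium dye, then compound, then EC80 dopamine at 180 s; signals are read kinetically throughout.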
D2 ag-2 = HTS Assay for Allosteric Agonists of the Human D2 Dopamine Receptor: Primary Screen for Agonists; D(2) dopamine receptor (Homo sapiens), P14416; HEK293 T-REx D2 cells, calcium flux agonist mode; activation, % at 2 µM; 340,000 compounds, 0.53% hits;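 active means activation over 3 SD above normal in the single-dose calcium agonist read, cut at about 30% in these data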
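Agonism scored from kinetic calcium signal (1 read/sec, 180 s) following compound pin transfer, after a 10 s baseline. Cells: HEK293 Trex line expressing inducible D2 receptor coupled to calcium, dye-loaded after overnight culture at 30 C.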
D2 PAM-1 = HTS Assay for Positive Allosteric Modulators of the Human D2 Dopamine Receptor: Primary Screen for Potentiators; HEK293 T-REx D2, calcium flux, EC20 dopamine potentiation; potentiation, % at 10 µM; D(2) dopamine receptor (Homo sapiens), P14416; AID 485347, 2010; 340,000 compounds, 0.34% hits;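 active means potentiation over 3 SD above the plate norm, cut at about 30% in these data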
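Cells plated with tetracycline inducer and held overnight at 30 C; calcium dye loaded 30–90 min at room temperature; baseline taken, compound added and read 180 s; EC20 dopamine then added and read 180 s.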
D2 PAM-2 = Beta-Arrestin HTS for Positive Allosteric Modulators of the Human D2 Dopamine Receptor: Potentiators; potentiation, % (test concentration not listed); DiscoveRx D2 beta-arrestin cells, luminescence, 90 min; 100% = 57 uM dopamine signal; 360,000 compounds, 0.23% hits; in the data active means potentiation above about 50%; inconclusive means mostly about 30% to 49%
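PathHunter beta-arrestin assay in DiscoveRx D2 cells. Compounds were added with an EC20 of dopamine (50 nM final) for 90 min at 37 deg C. Luminescence was read 1 h after detection reagent, with 57 uM dopamine as the EC100 control.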
A number is an active result; 0 = inactive; ? = inconclusive; - = no result shown; ! = not confirmed by another sample. Shown are actives, neighbours in structure and some others; about 2.4% of the full set was active somewhere.

SMILES	D2 ag-1	D2 antag	D2 ag-2	D2 PAM-1	D2 PAM-2
COc1cccc(C2/C(=C(\O)c3ccc4c(c3)OCO4)C(=O)C(=O)N2CCN(C)C)c1OC (stereo unspecified)	0	41.0	0	0	0
Cc1ccc(CN2CCN(CC3CC4C=CC3C4)CC2)cc1 (stereo unspecified)	0	65.4	0	0	0
OCCC1CN(Cc2cc(F)ccc2F)CCN1CCCc1ccccc1 (stereo unspecified)	0	83	0	0	0
COc1ccc(S(=O)(=O)NCC2CCC(C(=O)NCCCN3CCCC3=O)CC2)cc1 (stereo unspecified)	0	32	0	0	0
CC(C)CN1C(=O)C(=O)N(CC(=O)NC(C)CCc2ccccc2)C1=O (stereo unspecified)	0	52	0	0	0
CC1CCCC(NC(=O)CC2Nc3ccccc3NC2=O)C1C (stereo unspecified)	0	30.5	0	0	0
Brc1ccc(Oc2ncc(CN3CCOCC3)s2)cc1	0	0	0	0	0
CC1=Nn2c(nc3sc4c(c3c2=O)CCCC4)SC1	0	55	0	0	0
COc1cccc(N2CCN(Cc3cccnc3)CC2)c1	0	0	0	0	0
COc1ccc(C2C(C(=O)Nc3ccccc3OC)=C(C)Nc3c(C(=O)Nc4ccccc4)cnn32)c(OC)c1 (stereo unspecified)	-	-	0	0	-
Cn1c(SCc2ccccc2)nnc1-c1c[nH]c2ccccc12	0	35	0	0	0
OC(CN1CCN(c2cccc(Cl)c2)CC1)c1ccccc1 (stereo unspecified)	0	53	0	0	0
CCOC(=O)CSc1nc2cc3c(cc2cc1CC)OCCO3	0	0	0	75	0
Cc1ccc(CN2C3CCCC2CC(NC(=O)c2ccc(F)cc2)C3)cc1 (stereo unspecified)	0	92	0	0	0
COc1ccc(C)cc1N(C)C(=O)c1sc2nc3n(c(=O)c2c1C)CCCCC3	-	-	0	0	-
COc1cccc(NC(=O)Cn2c(=O)n(-c3ccc(C)cc3)c(=O)c3ccccc32)c1	-	-	0	0	-
CCCCCNC(=O)C1CC=CCC1C(=O)O (stereo unspecified)	0	36.1	0	0	0
O=[N+]([O-])c1ccc(Cl)c(S(=O)(=O)Nc2cccc(-c3ccc(N4CCOCC4)nn3)c2)c1	0	34.2	0	0	0
CCCOc1ccc(N2C(=O)CC(NNC(=O)c3ccc(COc4ccccc4)o3)C2=O)cc1 (stereo unspecified)	0	0	0	0	0
CC(C)CCNC(=O)CN1C(=O)CCn2nc(-c3cn(C)c4ccccc34)cc21	-	-	0	0	-
CCOC(=O)CNC=C(C(=O)OCC)C(=O)OCC	0	0	0	0	0
CC(C)c1cccc(C(C)C)c1NS(=O)(=O)c1cccs1	-	-	0	0	-
COc1ccc(NS(=O)(=O)c2coc(C(N)=O)c2)cc1Cl	0	30.8	0	0	0
CCOC(=O)c1cccnc1SCc1cc(=O)n2ccccc2n1	0	0	0	0	0
COC(=O)c1ccc(NC(=O)Cn2nc(C(=O)Nc3ccc(C)cc3)ccc2=O)cc1	0	30	0	0	0
SMILES	D2 ag-1	D2 antag	D2 ag-2	D2 PAM-1	D2 PAM-2
NC(=O)c1nn(CC(=O)Nc2cccc(S(=O)(=O)N3CCCC3)c2)c(=O)c2ccccc12	0	44.4	0	0	0
COc1ccc(C2c3c(n(C)c4ccccc34)C(=O)N2CC(=O)Nc2cc(Cl)ccc2C)cc1 (stereo unspecified)	-	-	0	0	-
CSc1nn(Cc2ccccc2C)c(NC(C)=O)c1S(=O)(=O)c1ccc(C)cc1	-	-	0	0	-
CC1=CC(=O)CC2C1(C)CCC(C)C2(C)CCC(C)CC(=O)O (stereo unspecified)	0	32.3	0	0	0
COC(=O)c1cc(C(=O)OC)cc(-n2c(C)cc(C(=O)COC(=O)CNS(=O)(=O)c3ccc(C)cc3)c2C)c1	0	60	0	0	0
CCOc1ccc(S(=O)(=O)N2CCCCC2)cc1NC(=O)Cc1ccsc1	0	34	0	0	0
COc1ccc(N(Cc2cc3cccc(C)c3[nH]c2=O)C(=O)c2cccc(Cl)c2)cc1	-	-	0	0	-
COc1ccc(S(=O)(=O)N(C(=O)c2ccco2)c2cc3sc(=O)oc3c3ccccc23)cc1	?	0	0	0	97
C=CC(COCc1ccccc1)N(C(=O)OC(C)(C)C)S(=O)(=O)c1ccccc1Br (stereo unspecified)	0	68	0	0	0
CCCCN1/C(=C/c2ccc3ccccc3[n+]2CC)Sc2ccccc21	0	0	0	0	0
O=C(NNC(=O)c1cc2ccccc2o1)c1ccc(F)cc1	0	0	0	0	0
O=C(NCc1ccco1)c1ccc(S(=O)(=O)N2CCCc3ccccc32)cc1	0	40	0	0	0
Cc1ccccc1CSc1nnnn1-c1ccc(C(N)=O)cc1	0	0	0	0	0
COc1ccc(CCNC(=O)CCSCc2ccccc2Cl)cc1OC	-	-	0	0	-
COc1ccc2c(c1)c1c(c(=O)n(-c3ccc(OC)c(OC)c3)c(=O)n1Cc1ccc(F)cc1)n2C	-	-	0	0	-
COc1ccc(CN2CCC(N(CCc3ccccc3)Cc3ccccc3)CC2)c(OC)c1	0	35	0	0	0
Clc1ccc(SCCCN2CCCCC2)cc1	0	38.4	0	0	0
Cc1cc(C)c2c(n1)nn1c(NCCCN3CCOCC3)cc(C)nc21	0	-	-	-	0
OC(CN1CCN(c2ccccn2)CC1)Cn1c2ccc(Cl)cc2c2cc(Cl)ccc21 (stereo unspecified)	0	0	0	0	0
CC1CCCC(C)N1C(=O)c1ccc(S(=O)(=O)NCc2ccco2)cc1 (stereo unspecified)	0	37	0	-	0
CN(C)c1ccc(C(CNS(=O)(=O)c2ccc(Br)cc2)N2CCOCC2)cc1 (stereo unspecified)	-	-	0	0	-
COC(=O)CCC(=O)OC	0	-	-	-	0
CC(C)CNS(=O)(=O)c1ccc(OCC(=O)Nc2ccc3c(c2)OCCO3)cc1	0	0	0	0	0
Cc1ccc(S(=O)(=O)CCSc2nc(C)cc(C)c2C#N)cc1	0	0	0	33	0
Cn1c(SCC(=O)N2CCOCC2)ncc(C(=O)Nc2ccc(F)cc2)c1=O	-	-	0	0	-
CC(C)CCn1c(CN2CCN(c3cccc(Cl)c3)CC2)nc2c1c(=O)n(C)c(=O)n2C	0	47	0	0	0
CCOC(=O)C1=C(O)C(=O)N(c2ccccc2)C1c1cccc([N+](=O)[O-])c1 (stereo unspecified)	0	33.0	0	0	0

Screening data from PubChem.
